# Reference: ChEMBL document CHEMBL3988442, “University of Dundee, Small-Polar-MMV Screening Library” (2021)
# The campaign covered roughly 48,000 compounds. About 13,000 (27%) showed an effect of 50% or more. This is one part of the list.
# Tested on: Wolbachia pipientis
# Assay: Anti-Wolbachia Cell-Based Screen
# Assay type: functional
# Parameters: scale not given: in the data most compounds retested in dose-response had high values
# Details: 5 µM
row,Compound,Percent Effect
1,Cc1nc2ncc3c(=O)n(C)ccc3n2n1,126.9%
2,CC(c1cccc(O)c1)N(C)S(=O)(=O)c1cccnc1 (stereo not drawn),-4.431%
3,CCN1C(=O)CCCC12CCCN(C(=O)c1ccoc1)C2 (stereo not drawn),-0.6496%
4,Cc1ccc(N2CCN(C(=O)COc3nccc(C)n3)CC2)nn1,-17.48%
5,CC(C)[C@@H]1CN(C(=O)NCc2ccco2)C[C@H]1N(C)C,-15.37%
6,Cn1cnnc1C1CCCN(C(=O)NCc2cc[nH]n2)C1 (stereo not drawn),-3.292%
7,CCn1nnc2c1CCN(S(C)(=O)=O)C2COCc1ccccc1 (stereo not drawn),-2.948%
8,Cc1ccc(CNCc2ccc(N3CCC(CO)CC3)nc2)c(C)c1.Cl,6.349%
9,Cc1ccccc1C(=O)N1CCCn2cnc(CN3CCCC3=O)c2C1,104.2%
10,Cc1cnc(CN(C)C2CCCN(c3cccnn3)C2)cn1 (stereo not drawn),107%
11,O=S1(=O)c2ccccc2C(O)CN1CCO (stereo not drawn),120.8%
12,O=C(NCC1CC1)C1CN(C(=O)NC2CCCC2)Cc2cncn2C1 (stereo not drawn),100.7%
13,O=C(NCCNS(=O)(=O)C1CCCCC1)c1ccccc1,130.7%
14,Cc1ccc(-c2nnc(CN3CCOC(Cn4cccn4)C3)o2)cc1 (stereo not drawn),-8.169%
15,Cc1nc(CNC(=O)CCCc2cccs2)no1,-18.16%
16,O=C(NCc1csc(Br)c1)c1ccncc1,3.838%
17,Cc1cc(C(F)(F)F)nc(CNC(=O)CCn2cccn2)n1,103.4%
18,Cc1cccc(Cc2nc3c([nH]2)CCCNC3=O)c1,-1.705%
19,Cc1ccc(C(=O)NCCC2CN(c3cnn(C)c(=O)c3)CCO2)s1 (stereo not drawn),76.89%
20,O=C(c1ccccc1OCC1CC1)N1CCCC(n2ccnc2)C1 (stereo not drawn),8.934%
21,CCSCC(C)NCc1ccccc1-n1ccnc1 (stereo not drawn),26.03%
22,O=C(C1CC=CC1)N1CCC2(CC1)CN(Cc1ccccn1)CCO2,-14.52%
23,O=C(Nc1nccs1)NC1CCOc2ccccc21 (stereo not drawn),5.946%
24,CC(=O)N1CCC2(CC1)CN(C)CC[C@H]2C(F)(F)F.Cl,-1.973%
25,N#Cc1cccc(N2CCC3(CCC(=O)N(CC4CCCO4)C3)CC2)n1 (stereo not drawn),-19.35%
26,Cc1cccc(C(=O)N(CCCO)S(=O)(=O)c2cccs2)c1,-17.59%
27,CC(=O)N1Cc2nccn2CC(CNC(=O)c2cnccn2)C1 (stereo not drawn),-28.44%

row,Compound,Percent Effect
1,Cn1cccc1CN1CCC2(CC1)CN(c1ncccn1)CCO2.O=C(O)C(F)(F)F,0.2482%
2,CCOc1ccc(NC2CCN(C3CC3)C2=O)cn1 (stereo not drawn),-7.266%
3,c1cc(-c2ccc(CN3CCCC4(CCNC4)C3)s2)[nH]n1 (stereo not drawn),24.12%
4,CN(Cc1ccc(Br)s1)Cn1nc(-c2ccc(F)cc2)oc1=O,11.33%
5,N#Cc1ccc(C(=O)NCCCNc2ccc(C(F)(F)F)cn2)cc1,-7.343%
6,Cc1cccc(CN2C[C@@H]3CN(C(=O)C4CCOC4)C[C@@H]3C2=O)c1 (stereo partly drawn),100.9%
7,CC(C)c1nnc(NC(=O)c2cccc(OCC(F)(F)F)n2)[nH]1,-13.63%
8,Cc1cc(NCCO)nc(N2CCCC2)c1C#N,-1.529%
9,COc1cccc2cc(CNCc3ccnc(N4CCCCC4)c3)oc12,98.43%
10,COCCCC1CCCCN1C(=O)c1ccc(SCCO)cc1 (stereo not drawn),-1.649%
11,Cc1ccc2oc(C(=O)N3CCc4nnc(N(C)C)cc4C3)cc2n1,-8.128%
12,O=C(c1ccncc1F)N1CCc2ncnc(N3CCOCC3)c2CC1,22.92%
13,CC(=O)c1ccc(N2CCC3(CCC(=O)N(CCCO)C3)CC2)nc1,-7.997%
14,Cc1cnn(CCC(=O)NS(=O)(=O)N2CCc3ccccc32)c1,5.056%
15,COc1cc(NC(=O)N(C)CC2CC2)ncn1,-6.401%
16,O=C(c1cc(C2CC2)[nH]n1)N1CCCC(n2cncn2)C1 (stereo not drawn),0.773%
17,Cc1ncccc1C(=O)Nc1cccc(Cn2ccccc2=O)c1,100.7%
18,COCCC(C)NCc1ccccc1-n1ccnc1 (stereo not drawn),-12.2%
19,COC(=O)C(CNC(=O)Nc1nncs1)Cc1cccc(C)c1 (stereo not drawn),-9.936%
20,CC(C)n1nc(Cn2cccn2)c2c1CN(C1CCOCC1)C2.O=C(O)C(F)(F)F,-12.7%
21,COC(=O)c1ccc(N2CCN(C(=O)C3CCC3)C(C)C2)cc1 (stereo not drawn),-8.706%
22,Cn1cncc1CN1CCC2(CC1)CCN2c1ncccn1,0.5048%
23,O=C(CNc1cc(Br)ccc1Br)NC1CCS(=O)(=O)C1 (stereo not drawn),-18.44%
24,CC(=O)N1CCCn2nc(CNS(=O)(=O)c3cc(C)cs3)cc2C1,-1.939%
25,CCC(=O)N1CCN(C(=O)Nc2cccc(F)c2)[C@H]2CS(=O)(=O)C[C@H]21,4.618%
26,CCc1nc(C)c(C(=O)N2CCCN(Cc3cnn(C)c3)CC2)s1,-6.859%
